# Source: PubChem BioAssay
# What was measured:
# [1] = tested on: Human papillomavirus type 1a protein E7 (residues 44-93); assay: HPV1a E7 fragment binders on microarrays, primary screen, biochemical, small-molecule microarray, residues 44-93, 635 nm fluorescence (AID 1108); conditions: small-molecule microarray binding, fluorescence 635 nm; higher = more signal;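 further: E7 fragment applied at 1 µg/mL in TBST for 1 h at 4 C; score combines spot fluorescence with its signal to noise ratio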
# [2] = modulators of HCV replicon luciferase signal, primary screen, HCV replication inhibitor project, Huh7 cells, luciferase reporter (AID 1109); conditions: 48 h, higher = more signal;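 further: huh7 hepatoma cells harbouring a luciferase neomycin HCV replicon reporter; luciferase luminescence as measure of HCV replicon replication; test concentration not given here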
# [3] = target: Left-right determination factor 2 (Homo sapiens) (UniProt O00292); assay: LEFTY2 binders on small-molecule microarrays, primary screen, biochemical, small-molecule microarray, 635 nm fluorescence scan (AID 1110); conditions: LEFTY2 binding, higher = more signal
# [4] = target: Calmodulin-1 (Homo sapiens) (UniProt P0DP23); assay: CALM1 binders on microarrays, EGTA buffer, profiling panel, biochemical, small-molecule microarray, Cy5-labelled CALM1 (AID 1111); conditions: Cy5-CALM1 binding fluorescence, higher = more signal;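 further: labelled calmodulin applied in Tris saline Tween buffer holding calcium plus EGTA and DTT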
# [5] = target: Calmodulin-1 (Homo sapiens) (UniProt P0DP23); assay: calcium-bound CALM1 binders on microarrays, profiling panel, artefact control for SMM control-protein annotation, biochemical, small-molecule microarray, Cy5-labelled CALM1, plus calcium (AID 1112); conditions: Cy5-CALM1 binding fluorescence, higher = more signal;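 further: score merges spot fluorescence with signal to noise from triplicate slides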
# [6] = small-molecule microarray binders of probe aWnt5a, primary screen, biochemical, biotinylated probe, 635/667 nm fluorescence (AID 1113); conditions: higher = more signal;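 further: score merges 667 nm fluorescence intensity with signal-to-noise per printed feature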
# [7] = small-molecule microarray binders of probe aShh, primary screen, biochemical, biotinylated probe, 635/667 nm fluorescence (AID 1114); conditions: higher = more signal;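 further: probe is biotin-labelled aShh protein from a stem cell growth factor screen; measures binding of labelled protein to compounds printed on the slide; score merges feature fluorescence at 667 nm with signal-to-noise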
# [8] = small-molecule microarray binders of probe aNog, primary screen, biochemical, biotinylated probe, 635/667 nm fluorescence (AID 1115); conditions: higher = more signal;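 further: probe is biotinylated aNog protein used at 0.15 µg/mL for 1 h at 4 C; z-score combines 667 nm fluorescence of each spot with its signal to noise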
# [9] = target: Torsin-1A-interacting protein 1 (Homo sapiens) (UniProt Q5JTV8); assay: LAP1 binders from COS7 cell lysate, primary screen, small-molecule microarray, 635/667 nm fluorescence (AID 1116); conditions: COS7-hLAP1 lysate binding, 635 nm fluorescence, higher = more signal
# [10] = target: Alpha-bungarotoxin (Bungarus multicinctus) (UniProt P60615); assay: alpha-bungarotoxin binders on microarray, profiling panel, artefact control for SMM control protein annotation, biochemical, small-molecule microarray, Alexa647 label, 635/667 nm fluorescence (AID 1117); conditions: alpha-BTX-A647 binding fluorescence, higher = more signal
# Alpha-bungarotoxin (Bungarus multicinctus), sequence (P60615 whole entry, looked up): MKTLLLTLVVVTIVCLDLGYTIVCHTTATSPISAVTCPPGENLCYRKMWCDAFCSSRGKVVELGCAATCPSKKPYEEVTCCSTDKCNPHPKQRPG
# Torsin-1A-interacting protein 1 (Homo sapiens), sequence (Q5JTV8 whole entry, looked up): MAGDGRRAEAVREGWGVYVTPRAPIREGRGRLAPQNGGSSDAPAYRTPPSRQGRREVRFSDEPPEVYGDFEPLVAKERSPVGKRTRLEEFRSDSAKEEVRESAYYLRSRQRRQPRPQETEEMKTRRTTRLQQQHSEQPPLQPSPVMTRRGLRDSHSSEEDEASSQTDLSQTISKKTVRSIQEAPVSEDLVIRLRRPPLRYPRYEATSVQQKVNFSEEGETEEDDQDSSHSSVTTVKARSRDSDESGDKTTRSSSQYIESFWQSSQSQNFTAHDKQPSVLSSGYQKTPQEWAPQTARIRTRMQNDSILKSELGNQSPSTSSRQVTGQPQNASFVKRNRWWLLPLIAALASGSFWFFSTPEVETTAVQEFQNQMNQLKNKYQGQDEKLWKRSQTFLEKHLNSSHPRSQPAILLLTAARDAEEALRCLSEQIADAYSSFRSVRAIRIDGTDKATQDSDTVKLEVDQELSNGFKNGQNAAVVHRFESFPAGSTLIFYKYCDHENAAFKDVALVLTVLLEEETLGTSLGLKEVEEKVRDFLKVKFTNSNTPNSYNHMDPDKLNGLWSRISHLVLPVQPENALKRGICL
# Left-right determination factor 2 (Homo sapiens), sequence (O00292 whole entry, looked up): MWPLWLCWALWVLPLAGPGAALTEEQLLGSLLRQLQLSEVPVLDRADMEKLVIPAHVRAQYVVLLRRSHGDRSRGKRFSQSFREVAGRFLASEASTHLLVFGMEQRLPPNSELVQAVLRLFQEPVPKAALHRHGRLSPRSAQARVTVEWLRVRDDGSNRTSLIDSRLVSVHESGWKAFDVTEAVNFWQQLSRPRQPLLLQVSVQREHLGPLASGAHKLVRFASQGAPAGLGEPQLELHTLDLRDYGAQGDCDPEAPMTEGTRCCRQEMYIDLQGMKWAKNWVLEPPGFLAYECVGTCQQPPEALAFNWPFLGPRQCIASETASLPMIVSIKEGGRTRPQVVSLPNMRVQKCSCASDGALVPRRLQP
Structure (SMILES),composite z-score [1],z-score [2],composite z-score [3],composite z-score [4],composite z-score [5],composite z-score [6],composite z-score [7],composite z-score [8],composite z-score [9],composite z-score [10]
C=C(/C(=C/C[C@H](OC(C)=O)c1ccc(CO)o1)c1cc(C(=O)OC)ccc1OC)C(C)C,-0.3,-2.22,-0.183,-0.0278,-0.061,-0.0506,0.318,0.168,0.0916,-0.829
C=C(CCCC)/C(=C/C[C@H](OC(=O)c1ccncc1)c1ccccc1OCCO)c1cnc2ccccc2c1,1.13,-2.82,0.274,0.154,-0.666,-0.096,-0.0977,-0.0428,0.634,0.527
O=C1NC(=O)C2C1C=CC(C(O)c1cccs1)N2Nc1ccc(Cl)cc1Cl (stereo not given),-1.16,-0.153,-0.824,0.0484,0.243,-0.212,0.0278,-0.774,1.89,-0.779
Cc1ccc(S[C@]2(C(=O)NCCCN(C)C)CC(=O)N(Cc3ccccc3C(F)(F)F)[C@@H]2c2ccc(CO)cc2)cc1,-0.812,-0.767,-1.89,-0.168,0.0625,-0.0944,0.0893,0.216,0.122,0.266
C[C@H]1NC(=O)[C@@]23C(=O)N[C@@H](Cc4ccccc4)C2[C@H](C)[C@@]2(C)O[C@H]2C3/C=C/C/C=C\CNC(=O)[C@@H]2CCCN2C1=O (stereo not given in full),0.209,0.534,0.297,0.339,-0.52,-0.0593,-0.0035,-0.0841,0.159,0.368
COC(=O)[C@@]1(Cc2ccccc2)[C@H]2c3cc(C(=O)N(C)C)n(Cc4ccsc4Br)c3C[C@H]2CN1C(=O)c1ccccc1,1.41,-3.07,-0.329,1.79,0.463,0.107,0.342,1.2,0.905,0.626
C=C(COC)C(=O)CC[C@@H](OC(C)=O)c1ccc(CO)o1,-0.363,-0.0928,0.747,-0.401,-0.515,-0.0572,-0.123,0.0139,0.55,-0.0178
O=C1O[C@@H](c2ccccc2)[C@@H](c2ccccc2)N2[C@@H](c3ccccc3OCCO)[C@]3(C(=O)Nc4ccc(C#CC5=CCCCC5)cc43)[C@@H](C(=O)N3CCCCCCC3)[C@H]12,1.52,-3.29,1.74,3.02,1.72,1.4,3.21,3.35,5.37,3.65
CC(C)CNC(=O)[C@@]1(Cc2ccccc2I)c2ccccc2C(=O)N(C2CCCCC2)[C@H]1c1ccc(CO)cc1,0.63,-1.62,-0.294,0.424,0.349,0.0477,0.199,-0.237,0.961,3
CC(C)C[C@@H]1NC(=O)[C@H](C(C)C)NC(=O)[C@@]23C(=O)N[C@@H](Cc4ccccc4)C2[C@H](C)[C@@]2(C)O[C@H]2C3/C=C/CC/C=C/CNC1=O (stereo not given in full),1.35,-1.41,0.413,-0.245,-0.736,-0.117,-0.283,-0.397,0.268,0.705
O=C1c2ccccc2[C@](Cc2ccccc2I)(C(=O)NCCN2CCOCC2)[C@H](c2ccc(CO)cc2)N1Cc1ccccc1Cl,-0.612,-2.64,0.945,1.51,0.0568,0.0215,-0.0011,-0.474,0.896,1.47
C=C(CCCC)/C(=C/C[C@@H](OC(C)=O)c1ccc(OCCO)cc1)c1cnc2ccccc2c1,1.13,-1.44,0.285,-0.276,-0.642,-0.0735,-0.214,-0.158,0.887,1.29
O=C1C2C=CC(C(O)CCc3ccccc3)N(Nc3ccccc3F)C2C(=O)N1c1ccccc1 (stereo not given),1.29,-0.83,-0.208,0.611,0.11,0.229,0.13,1.03,1,0.324
COCCOC(=O)N1C(=O)[C@@]2(c3ccccc31)[C@H](C(=O)N1CCc3cc(OC)c(OC)cc3C1)[C@H]1C(=O)O[C@H](c3ccccc3)[C@H](c3ccccc3)N1[C@@H]2c1ccc(OCCO)cc1,1.02,-1.39,0.295,1.28,0.366,-0.147,-0.0863,0.495,1.05,0.663
CN(C)CCCCCCNC(=O)[C@H]1C[C@H]2C(=O)N[C@@H](CCCCN)C(=O)N2[C@H]1c1cccc(OCCO)c1,1.56,0.386,1.71,1.99,1.16,1.06,2.92,3.26,4.54,2.52
OCCCC1=CC(c2cccs2)N(Cc2cc3c(cc2Br)OCO3)CC1 (stereo not given),0.172,-0.807,-0.0241,0.0466,-0.16,-0.137,-0.0011,-0.105,0.26,1.36
COc1ccc([Si](C)(C)[C@H]2[C@H](CC(=O)N3Cc4ccccc4C[C@H]3CO)O[C@@]3(C(=O)N(Cc4cccc(N5CCC5=O)c4)c4ccccc43)[C@@H]2C)cc1,1.37,-3.58,0.903,-0.293,-1.02,-0.0425,0.2,0.0308,0.626,-0.0509

Structure (SMILES),composite z-score [1],z-score [2],composite z-score [3],composite z-score [4],composite z-score [5],composite z-score [6],composite z-score [7],composite z-score [8],composite z-score [9],composite z-score [10]
[N-]=[N+]=NCc1ccccc1C[C@]1(C(N)=O)COC(c2ccc(OCCCO)cc2)=N1,0.202,-0.17,-0.993,2.01,1.2,-0.0286,-0.0441,-0.169,2.59,1.58
O=C1C[C@@](C(=O)NC2CC2)(c2ccc([N+](=O)[O-])cc2)[C@@H](c2ccc(CO)cc2I)N1C1CCCCC1,1.43,-1.97,0.434,0.581,-0.183,-0.101,0.0756,0.217,0.388,1.24
CCC(CC)C(O)C1C=CC2C(=O)NC(=O)C2N1Nc1ccccn1 (stereo not given),0.365,-0.642,0.255,0.0646,-0.161,-0.0704,-0.217,0.455,0.275,0.512
C[C@H]1C2[C@H](Cc3ccccc3)NC(=O)[C@]23C(=O)N[C@H](Cc2ccccc2)C(=O)N2CCC[C@H]2C(=O)NC/C=C\C/C=C/C3[C@@H]2O[C@]12C (stereo not given in full),-0.355,0.255,0.203,-0.404,-0.863,-0.0165,-0.0146,-0.0003,0.0015,1.18
C=CC[C@]1(C(=O)NCCCOC)N=C(c2ccc(OCCCO)cc2)O[C@H]1c1ccccc1CN=[N+]=[N-],0.091,-2.09,0.593,2.12,0.988,0.0509,0.228,1.53,1.95,1.14
COc1cc2c(cc1OC)CN(C(=O)[C@@H]1[C@H]3C(=O)O[C@H](c4ccccc4)[C@H](c4ccccc4)N3[C@H](c3ccc(O)cc3)[C@@]13C(=O)Nc1ccccc13)CC2,1.39,-1.74,0.0147,0.457,0.603,-0.154,-0.167,-0.321,0.688,1.74
C=CC(=C)[C@H]1Oc2ccccc2S(=O)(=O)N2CCC[C@@H]12,-1.24,-3.25,0.0569,-0.523,-0.536,-0.138,-0.0211,-0.353,-0.448,0.279
O=C1N[C@@H](Cc2ccccc2)C(=O)N2[C@@H]1C[C@@H](C(=O)O)[C@H]2c1cccc(OCCO)c1,1.3,2.89,0.941,-0.657,0.465,-0.176,-0.243,-0.199,0.49,1.14
COC(=O)[C@@]1(CCC(=O)OC(C)(C)C)N=C(c2ccc(OCCCO)cc2)O[C@H]1c1ccccc1N=[N+]=[N-],0.799,-1.85,-0.0736,1.17,0.356,0.0101,0.178,-0.193,1.06,0.654
CC(C)[Si]1(C(C)C)O[C@@H](c2ccccc2)c2cc(-c3ccc(-c4ccc(Cl)c(Cl)c4)o3)nc(-c3ccccc3)c21,-0.342,-1.55,-0.115,0.487,0.0017,-0.137,-0.138,0.15,-0.101,0.575
O[C@@H](Cc1ccccc1)[C@H]1C2C=CCCC=C2CN1Cc1cccc(Cl)c1 (stereo not given in full),1.1,-1.42,0.702,0.0101,-0.2,-0.0721,-0.138,0.277,0.761,1.36
CC(C)=CCN[C@H](CO)c1ccccc1,0.318,-1.76,0.422,-0.644,-0.881,-0.13,0.0048,-0.278,0.157,0.189
COc1ccc(C(=O)Nc2ccc(CN3C(=O)[C@]4(O[C@H](CCO)[C@@H]([Si](C)(C)c5ccc(OC)cc5)[C@@H]4C)c4ccccc43)cc2)cc1,1,-5.09,0.202,0.564,-0.314,0.026,0.014,-0.226,0.432,0.509
Cc1ccccc1C(O)C1C=CC2C(=O)N(c3ccccc3)C(=O)C2N1Nc1ccc(C(C)C)cc1 (stereo not given),0.944,1.11,0.262,1.22,0.618,-0.0721,0.14,0.209,0.0331,1.16
COC(=O)c1c(CC[C@@H](CO)NC(=O)NCCn2cc(C3(O)CCCC3)nn2)oc(C(C)=O)c1C(=O)OC,-0.0133,-0.674,-0.0138,-0.19,-0.732,-0.169,-0.195,-0.158,0.331,0.139
C=CCC(OC(C)=O)[C@@H]1[C@@H](N(Cc2ccc(-c3ccccc3)cc2)C(=O)c2cccc3ccccc23)c2cc(OCCCO)ccc2N1C(=O)c1ccc(-c2ccccc2)cc1 (stereo not given in full),0.431,-0.133,-0.351,0.468,0.553,-0.187,-0.0793,-0.443,0.951,0.445
